The source made the active and inactive calls.
How the values were obtained:
[1] = test system: Human papillomavirus type 1a protein E7 (residues 44-93); assay: HPV1a E7 fragment binders on microarrays, primary screen, biochemical, small-molecule microarray, residues 44-93, 635 nm fluorescence (AID 1108); conditions: small-molecule microarray binding, fluorescence 635 nm; higher = more signal;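 further: E7 fragment applied at 1 µg/mL in TBST for 1 h at 4 C; score combines spot fluorescence with its signal to noise ratio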
[2] = modulators of HCV replicon luciferase signal, primary screen, HCV replication inhibitor project, Huh7 cells, luciferase reporter (AID 1109); conditions: 48 h, higher = more signal;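 further: huh7 hepatoma cells harbouring a luciferase neomycin HCV replicon reporter; luciferase luminescence as measure of HCV replicon replication; test concentration not given here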
[3] = biological target: Left-right determination factor 2 (Homo sapiens) (UniProt O00292); assay: LEFTY2 binders on small-molecule microarrays, primary screen, biochemical, small-molecule microarray, 635 nm fluorescence scan (AID 1110); conditions: LEFTY2 binding, higher = more signal
[4] = biological target: Calmodulin-1 (Homo sapiens) (UniProt P0DP23); assay: CALM1 binders on microarrays, EGTA buffer, profiling panel, biochemical, small-molecule microarray, Cy5-labelled CALM1 (AID 1111); conditions: Cy5-CALM1 binding fluorescence, higher = more signal;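 further: labelled calmodulin applied in Tris saline Tween buffer holding calcium plus EGTA and DTT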
[5] = biological target: Calmodulin-1 (Homo sapiens) (UniProt P0DP23); assay: calcium-bound CALM1 binders on microarrays, profiling panel, artefact control for SMM control-protein annotation, biochemical, small-molecule microarray, Cy5-labelled CALM1, plus calcium (AID 1112); conditions: Cy5-CALM1 binding fluorescence, higher = more signal;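 further: score merges spot fluorescence with signal to noise from triplicate slides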
[6] = small-molecule microarray binders of probe aWnt5a, primary screen, biochemical, biotinylated probe, 635/667 nm fluorescence (AID 1113); conditions: higher = more signal;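 further: score merges 667 nm fluorescence intensity with signal-to-noise per printed feature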
[7] = small-molecule microarray binders of probe aShh, primary screen, biochemical, biotinylated probe, 635/667 nm fluorescence (AID 1114); conditions: higher = more signal;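 further: probe is biotin-labelled aShh protein from a stem cell growth factor screen; measures binding of labelled protein to compounds printed on the slide; score merges feature fluorescence at 667 nm with signal-to-noise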
[8] = small-molecule microarray binders of probe aNog, primary screen, biochemical, biotinylated probe, 635/667 nm fluorescence (AID 1115); conditions: higher = more signal;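 further: probe is biotinylated aNog protein used at 0.15 µg/mL for 1 h at 4 C; z-score combines 667 nm fluorescence of each spot with its signal to noise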
[9] = biological target: Torsin-1A-interacting protein 1 (Homo sapiens) (UniProt Q5JTV8); assay: LAP1 binders from COS7 cell lysate, primary screen, small-molecule microarray, 635/667 nm fluorescence (AID 1116); conditions: COS7-hLAP1 lysate binding, 635 nm fluorescence, higher = more signal
[10] = biological target: Alpha-bungarotoxin (Bungarus multicinctus) (UniProt P60615); assay: alpha-bungarotoxin binders on microarray, profiling panel, artefact control for SMM control protein annotation, biochemical, small-molecule microarray, Alexa647 label, 635/667 nm fluorescence (AID 1117); conditions: alpha-BTX-A647 binding fluorescence, higher = more signal
[11] = biological target: Albumin (Bos taurus) (UniProt P02769); assay: bovine serum albumin binders on microarray, profiling panel, artefact control for SMM control protein annotation, biochemical, small-molecule microarray, Alexa647 label, 635/667 nm fluorescence (AID 1118); conditions: BSA-A647 binding, fluorescence 635 nm, higher = more signal;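 further: score merges 667 nm emission intensity and signal-to-noise per printed compound spot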
[12] = small-molecule microarray binders of probe aXIP, primary screen, biochemical, NeuroSMM set, 635/667 nm fluorescence (AID 1119); conditions: higher = more signal, called active from +8 up or from −8 down;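 further: probe is the protein aXip251-270 applied at 1 µg/mL to compound-printed slides; binding of probe to printed compounds measured as 667 nm fluorescence plus signal to noise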
[13] = small-molecule binders of probe aNOTCH3, primary screen, biochemical, small-molecule microarray, 635/667 nm fluorescence (AID 1120); conditions: higher = more signal;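 further: probe is a biotin-tagged antibody raised against NOTCH3 rather than NOTCH3 protein; score merges spot fluorescence near 667 nm with spot signal to noise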
[14] = small-molecule binders of probe aNOTCH2, primary screen, biochemical, small-molecule microarray, 635/667 nm fluorescence (AID 1121); conditions: higher = more signal;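 further: score merges feature fluorescence read at 667 nm with its signal to noise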
[15] = biological target: Carbonic anhydrase 2 (Homo sapiens) (UniProt P00918); assay: CAII small-molecule binders, profiling panel, biochemical, small-molecule microarray, Alexa647-labelled CAII (AID 1122); conditions: CAII-A647 binding fluorescence, higher = more signal
[16] = COS7 lysate on small-molecule microarray, probe aHis, 635 nm (AID 1123); conditions: COS7 cell lysate, fluorescence, higher = more signal;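 further: z-score combines 667nm fluorescence intensity with signal-to-noise per printed compound spot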
[17] = compound binding in COS7 lysate, probe aLAP1, primary screen, cell lysate, small-molecule microarray (AID 1124); conditions: probe aLAP1, fluorescence, higher = more signal;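 further: lysate comes from COS7 cells expressing LAP1 and is applied at 0.3 µg/mL; score merges spot fluorescence near 667 nm with signal-to-noise over triplicate slides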
[18] = test system: Sam68 (KHDRBS1); assay: Sam68 small-molecule binders, primary screen, biochemical, small-molecule microarray, 635 nm fluorescence (AID 1125); conditions: small-molecule microarray binding, higher = more signal;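 further: score merges 667 nm channel intensity with signal to noise over triplicate slides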
[19] = test system: Chordin-like protein 2 (CHRDL2); assay: CHRDL2 small-molecule binders, primary screen, biochemical, small-molecule microarray, 635 nm fluorescence (AID 1126); conditions: small-molecule microarray binding, fluorescence 635 nm; higher = more signal;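 further: printed compound slides probed with Chrdl2 protein at 4 µg/mL for 1 h at 4 C; score merges 667 nm emission intensity with signal to noise over three replicate slides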
[20] = biological target: Concanavalin-A (Canavalia ensiformis) (UniProt P02866); assay: ConA small-molecule binders, primary screen, artefact control for SMM control protein annotation, biochemical, small-molecule microarray, Alexa647 label, 635 nm (AID 1127); conditions: ConA-A647 binding fluorescence, higher = more signal;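 further: z combines 667 nm emission intensity with signal-to-noise across three replicate slides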
Chain of Concanavalin-A (Canavalia ensiformis) (P02866 whole entry, looked up): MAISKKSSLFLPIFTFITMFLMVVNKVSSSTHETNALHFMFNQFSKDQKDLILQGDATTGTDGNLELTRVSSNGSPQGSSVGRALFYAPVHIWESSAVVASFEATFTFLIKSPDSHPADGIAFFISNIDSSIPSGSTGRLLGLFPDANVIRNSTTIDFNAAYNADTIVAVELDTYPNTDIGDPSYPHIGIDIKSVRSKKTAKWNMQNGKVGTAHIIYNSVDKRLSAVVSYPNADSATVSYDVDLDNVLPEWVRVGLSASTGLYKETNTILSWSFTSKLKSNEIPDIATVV

Chain of Torsin-1A-interacting protein 1 (Homo sapiens) (Q5JTV8 whole entry, looked up): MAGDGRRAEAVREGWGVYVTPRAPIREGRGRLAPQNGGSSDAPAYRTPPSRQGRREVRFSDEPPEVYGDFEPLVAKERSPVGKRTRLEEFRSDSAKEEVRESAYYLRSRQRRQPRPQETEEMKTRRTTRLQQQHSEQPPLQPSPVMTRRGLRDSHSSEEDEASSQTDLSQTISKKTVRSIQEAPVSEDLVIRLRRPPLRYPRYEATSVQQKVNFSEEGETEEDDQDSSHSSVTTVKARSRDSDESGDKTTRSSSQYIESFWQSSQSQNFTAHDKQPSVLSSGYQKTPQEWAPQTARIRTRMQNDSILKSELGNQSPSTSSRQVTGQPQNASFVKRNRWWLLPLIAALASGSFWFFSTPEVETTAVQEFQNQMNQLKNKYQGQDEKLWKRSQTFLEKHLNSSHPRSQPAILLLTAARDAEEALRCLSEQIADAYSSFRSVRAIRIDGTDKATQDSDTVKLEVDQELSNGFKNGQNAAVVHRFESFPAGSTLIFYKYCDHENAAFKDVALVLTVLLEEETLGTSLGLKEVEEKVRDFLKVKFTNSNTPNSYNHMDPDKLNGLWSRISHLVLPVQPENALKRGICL
Chain of Albumin (Bos taurus) (P02769 whole entry, looked up): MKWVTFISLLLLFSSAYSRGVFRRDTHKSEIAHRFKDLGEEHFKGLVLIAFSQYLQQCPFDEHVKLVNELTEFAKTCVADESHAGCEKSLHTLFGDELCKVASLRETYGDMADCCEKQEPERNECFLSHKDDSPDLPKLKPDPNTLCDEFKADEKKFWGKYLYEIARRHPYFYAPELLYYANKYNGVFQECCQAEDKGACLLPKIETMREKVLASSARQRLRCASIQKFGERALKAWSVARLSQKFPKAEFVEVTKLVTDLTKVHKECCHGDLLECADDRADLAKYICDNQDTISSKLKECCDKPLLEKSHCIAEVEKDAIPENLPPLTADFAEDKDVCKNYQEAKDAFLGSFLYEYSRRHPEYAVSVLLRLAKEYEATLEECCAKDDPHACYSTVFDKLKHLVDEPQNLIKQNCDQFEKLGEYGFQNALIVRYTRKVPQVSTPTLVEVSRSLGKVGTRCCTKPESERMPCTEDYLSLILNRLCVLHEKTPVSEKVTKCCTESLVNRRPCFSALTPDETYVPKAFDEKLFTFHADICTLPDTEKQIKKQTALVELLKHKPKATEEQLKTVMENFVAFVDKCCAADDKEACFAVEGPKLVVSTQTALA
Chain of Left-right determination factor 2 (Homo sapiens) (O00292 whole entry, looked up): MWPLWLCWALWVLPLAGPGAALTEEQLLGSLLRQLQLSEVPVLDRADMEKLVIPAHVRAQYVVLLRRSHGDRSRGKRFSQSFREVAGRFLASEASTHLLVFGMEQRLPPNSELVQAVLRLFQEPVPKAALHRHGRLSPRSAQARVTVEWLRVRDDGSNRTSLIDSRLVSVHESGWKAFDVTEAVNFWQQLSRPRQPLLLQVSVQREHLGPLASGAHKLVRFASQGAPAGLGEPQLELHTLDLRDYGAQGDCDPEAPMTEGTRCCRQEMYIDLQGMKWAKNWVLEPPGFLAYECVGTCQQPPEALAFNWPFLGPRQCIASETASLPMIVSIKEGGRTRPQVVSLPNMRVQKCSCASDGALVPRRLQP
Chain of Alpha-bungarotoxin (Bungarus multicinctus) (P60615 whole entry, looked up): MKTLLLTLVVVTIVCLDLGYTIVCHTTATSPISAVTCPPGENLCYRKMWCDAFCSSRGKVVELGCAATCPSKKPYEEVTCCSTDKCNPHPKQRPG

Which results are given for `CC(CCN1CCCCc2nc(C)c(C)cc21)=NOC[C@@H](C)[C@H](OCc1ccccc1)C(C)C`?
composite z-score [1]: -0.824; z-score [2]: -0.876; composite z-score [3]: -1.47; composite z-score [4]: -1.74; composite z-score [5]: -1.8; composite z-score [6]: -0.335; composite z-score [7]: -0.428; composite z-score [8]: -0.803; composite z-score [9]: -1.07; composite z-score [10]: -2.21; composite z-score [11]: -0.303; composite Z-score [12]: -0.461 (inactive); composite z-score [13]: -0.427; composite z-score [14]: -0.298; composite z-score [15]: -0.497; composite z-score [16]: -0.31; composite z-score [17]: -0.899; composite z-score [18]: -0.758; composite z-score [19]: -1.78; composite z-score [20]: -1.88

Which composite z-score [1] does the source give for `CCOC(=O)NN=C1C[C@@H](O)[C@@H](O)[C@@H]2[C@@H]3C(=O)N(Cc4ccc5c(c4)OCO5)C(=O)[C@@H]3CC[C@H]12` here?
The composite z-score was 0.581.

What about the z-score [2] of the same compound?
Its z-score is 0.603.

And the composite z-score [3]?
Its composite z-score is -0.0985.

And the composite z-score [4]?
Its composite z-score is -0.569.

What about the composite z-score [5] of the same compound?
The composite z-score was -0.0188.

And the composite z-score [6]?
Its composite z-score is -0.129.

And the composite z-score [7]?
The composite z-score was -0.206.

And the composite z-score [8]?
Its composite z-score is -0.177.

What about the composite z-score [9] of the same compound?
Its composite z-score is 1.05.

What about the composite z-score [10] of the same compound?
The composite z-score was 0.543.

And the composite z-score [11]?
The composite z-score was 0.717.

And the composite Z-score [12]?
The composite Z-score was -0.0189 (inactive).

What about the composite z-score [13] of the same compound?
Its composite z-score is -0.0629.

And the composite z-score [14]?
The composite z-score was -0.14.

What about the composite z-score [15] of the same compound?
Its composite z-score is 0.347.

What about the composite z-score [16] of the same compound?
The composite z-score was 0.926.

And the composite z-score [17]?
Its composite z-score is -0.387.

What about the composite z-score [18] of the same compound?
The composite z-score was 0.364.

What about the composite z-score [19] of the same compound?
The composite z-score was -0.121.

And the composite z-score [20]?
The composite z-score was -1.27.

What does the source list for `CC(=O)OC[C@H]1O[C@H](CC=NO[C@H](C)c2cn([C@H](CO)Cc3ccccc3)nn2)C=C[C@@H]1OC(C)=O`?
composite z-score [1]: 1.16; z-score [2]: -0.355; composite z-score [3]: 0.852; composite z-score [4]: 0.081; composite z-score [5]: -0.367; composite z-score [6]: -0.0231; composite z-score [7]: -0.0553; composite z-score [8]: 0.223; composite z-score [9]: 0.213; composite z-score [10]: 1.27; composite z-score [11]: 0.376; composite Z-score [12]: -0.0641 (inactive); composite z-score [13]: 0.108; composite z-score [14]: -0.0482; composite z-score [15]: -0.0934; composite z-score [16]: 0.154; composite z-score [17]: 0.0588; composite z-score [18]: 1.29; composite z-score [19]: 0.41; composite z-score [20]: 0.597

With `CCOC(=O)[C@H](Cc1ccccc1)NC(=O)CCC1CC(OC(=O)NCc2cccc3ccccc23)CC2(CCCC(COC(=O)NCC(c3ccccc3)c3ccccc3)O2)O1` (stereo not given in full) as the compound, how does the composite z-score [1] read?
Its composite z-score is 0.313.

What about the z-score [2] of the same compound?
Its z-score is -1.46.

And the composite z-score [3]?
Its composite z-score is 0.567.

What about the composite z-score [4] of the same compound?
Its composite z-score is -0.328.

And the composite z-score [5]?
Its composite z-score is -0.43.

And the composite z-score [6]?
Its composite z-score is -0.096.

And the composite z-score [7]?
Its composite z-score is -0.2.

What about the composite z-score [8] of the same compound?
The composite z-score was -0.187.

And the composite z-score [9]?
Its composite z-score is 0.18.

What about the composite z-score [10] of the same compound?
Its composite z-score is -0.0602.

What about the composite z-score [11] of the same compound?
The composite z-score was 0.313.

What about the composite Z-score [12] of the same compound?
The composite Z-score was 0.793 (inactive).

What about the composite z-score [13] of the same compound?
Its composite z-score is 0.062.

And the composite z-score [14]?
The composite z-score was -0.169.

What about the composite z-score [15] of the same compound?
The composite z-score was 0.394.

What about the composite z-score [16] of the same compound?
Its composite z-score is 0.468.

And the composite z-score [17]?
Its composite z-score is -0.0448.

And the composite z-score [18]?
Its composite z-score is 0.914.

What about the composite z-score [19] of the same compound?
Its composite z-score is 0.203.

And the composite z-score [20]?
The composite z-score was 0.256.

Which composite z-score [1] does the source give for `CCOC(=O)[C@H](CC(C)C)NC(=O)CCC1CC(OC(=O)NCc2cccc3ccccc23)CC2(CCCC(COC(=O)NCCCN3CCCC3=O)O2)O1` (stereo not given in full) here?
The composite z-score was 1.15.

And the z-score [2]?
Its z-score is -1.12.

What about the composite z-score [3] of the same compound?
The composite z-score was 0.446.

What about the composite z-score [4] of the same compound?
The composite z-score was 0.446.

And the composite z-score [5]?
Its composite z-score is -0.385.

And the composite z-score [6]?
Its composite z-score is -0.194.

And the composite z-score [7]?
Its composite z-score is -0.206.

And the composite z-score [8]?
Its composite z-score is -0.467.

And the composite z-score [9]?
Its composite z-score is 0.196.

And the composite z-score [10]?
The composite z-score was 0.754.

And the composite z-score [11]?
Its composite z-score is 0.247.

And the composite Z-score [12]?
Its composite Z-score is -0.122 (inactive).

What about the composite z-score [13] of the same compound?
Its composite z-score is -0.0328.

What about the composite z-score [14] of the same compound?
Its composite z-score is -0.108.

And the composite z-score [15]?
The composite z-score was 0.581.

What about the composite z-score [16] of the same compound?
Its composite z-score is 0.444.

And the composite z-score [17]?
Its composite z-score is -0.0183.

And the composite z-score [18]?
Its composite z-score is 1.29.

What about the composite z-score [19] of the same compound?
The composite z-score was 0.256.

And the composite z-score [20]?
Its composite z-score is 0.832.
